Inconclusive results are not listed. A call without a number means that no potency is given here. Active and inactive are the calls of the source. The call rests on the fitted dose curve; in most records, active means well fitted curve in the direction sought with a large enough effect; inconclusive means small, poorly fitted or top-dose-only effect, or another doubt; inactive means no such curve, though single readings can be large; an effect the other way counts as inactive or inconclusive.
Experiments:
[1] = qHTS of pediatric cancer cell lines to identify multiple opportunities for drug repurposing: Confirmatory screen for MG 63 (6-TG R) cells (AID 1347119); settings: MG-63 (6-TG resistant) osteosarcoma viability; series mostly up to 45.9 µM; further: nearly all actives have a fitted effect of over 55% in size
Method in brief: (§1)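 Viability after 48 h compound treatment at 37C, 500-1,000 cells/well, read as ATP luminescence with CellTiter-Glo. Primary screens used 11-point (MIPE, 0.78 nM-46 µM) or 8-point (NPC, 0.59 nM-46 µM) final concentrations; follow-up screens used 11-point dilutions.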

[2] = qHTS of pediatric cancer cell lines to identify multiple opportunities for drug repurposing: Confirmatory screen for control Hh wild type fibroblast cells (AID 1347121); settings: viability qHTS; series mostly up to 45.9 µM; further: nearly all actives have a fitted effect of over 70% in size
Method in brief: as §1

[3] = qHTS of pediatric cancer cell lines to identify multiple opportunities for drug repurposing: Confirmatory screen for U-2 OS cells (AID 1347122); settings: U-2 OS osteosarcoma cell viability; series mostly up to 45.9 µM; further: nearly all actives have a fitted effect of over 65% in size
Method in brief: as §1

[4] = qHTS of pediatric cancer cell lines to identify multiple opportunities for drug repurposing: Confirmatory screen for Rh18 cells (AID 1347125); settings: Rh18 rhabdomyosarcoma cells, viability; series mostly up to 45.9 µM; further: nearly all actives have a fitted effect of over 55% in size
Method in brief: as §1

[5] = qHTS of pediatric cancer cell lines to identify multiple opportunities for drug repurposing: Confirmatory screen for Rh30 cells (AID 1347126); settings: Rh30 rhabdomyosarcoma cell viability; series mostly up to 45.9 µM; further: nearly all actives have a fitted effect of over 55% in size
Method in brief: as §1

[6] = qHTS of pediatric cancer cell lines to identify multiple opportunities for drug repurposing: Confirmatory screen for RD cells (AID 1347124); settings: RD rhabdomyosarcoma cell viability; series mostly up to 45.9 µM;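 further: cells exposed to compound for 48 h before viability readout; nearly all actives have a fitted effect of over 65% in size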
Method in brief: as §1

[7] = qHTS of pediatric cancer cell lines to identify multiple opportunities for drug repurposing: Confirmatory screen for Saos-2 cells (AID 1347127); settings: Saos-2 osteosarcoma cell viability; series mostly up to 45.9 µM; further: nearly all actives have a fitted effect of over 60% in size
Method in brief: as §1

[8] = qHTS of pediatric cancer cell lines to identify multiple opportunities for drug repurposing: Confirmatory screen for OHS-50 cells (AID 1347128); settings: OHS-50 osteosarcoma cells viability; series mostly up to 45.9 µM;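 further: compound exposure lasted 48 h at 37 degrees C; nearly all actives have a fitted effect of over 55% in size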
Method in brief: as §1

[9] = qHTS of pediatric cancer cell lines to identify multiple opportunities for drug repurposing: Confirmatory screen for SK-N-SH cells (AID 1347129); settings: SK-N-SH neuroblastoma cell viability; series mostly up to 46.1 µM;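 further: cells exposed to compound for 48 h before viability read; nearly all actives have a fitted effect of over 60% in size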
Method in brief: as §1
Potency means the concentration at half of the fitted maximal effect.

Structure (SMILES) | Potency [1] | Potency [2] | Potency [3] | Potency [4] | Potency [5] | Potency [6] | Potency [7] | Potency [8] | Potency [9]
CCOc1ccc(Nc2nc(-c3c(C)nc4ccccn34)cs2)cc1 | 104 nM (active) | inactive | 165 nM (active) | inactive | inactive |  |  |  | 
COc1ncc(-c2ccc3nccc(-c4ccnnc4)c3c2)cc1NS(=O)(=O)c1ccc(F)cc1F | 3.7 nM (active) |  |  | 104 nM (active) | 41.4 nM (active) | inactive | 46.5 nM (active) | 233 nM (active) | 187 nM (active)
Cc1[nH]c(C=C2C(=O)Nc3ccc(S(=O)(=O)Cc4c(Cl)cccc4Cl)cc32)c(C)c1C(=O)N1CCC[C@H]1CN1CCCC1 | 32900 nM (active) | 32900 nM (active) |  | 26100 nM (active) |  |  |  |  | 23500 nM (active)
COc1cc2nc(-c3ccc(N4CCN(C)CC4)cc3)nc(NCCN3CCOCC3)c2cc1OC |  | inactive | 261 nM (active) | 293 nM (active) |  | 208 nM (active) |  | 117 nM (active) | 4690 nM (active)
CC(C)(C(=O)NCC(F)(F)C(F)(F)F)C(=O)N[C@@H]1C(=O)Nc2ccccc2-c2ccccc21 | inactive | inactive | inactive | inactive | inactive | inactive | inactive | inactive | 
Oc1ccc(C2CCN(c3ccnc4ccccc34)CC2)cc1O | 2330 nM (active) | 7370 nM (active) | 2930 nM (active) | inactive |  | 928 nM (active) | inactive |  | 20900 nM (active)
O=C(Nc1cccc(Br)c1)c1cccc(S(=O)(=O)N2CCCCCC2)c1 |  | inactive | inactive | inactive | inactive | inactive | inactive | inactive | inactive
COc1cccc(-c2cc(=O)c3ccccc3o2)c1N | inactive | inactive | inactive | inactive |  | 465 nM (active) | inactive | inactive | 
CC(=O)O[C@]1(C(C)=O)CC[C@@H]2[C@@H]3C[C@H](C)C4=CC(=O)CC[C@]4(C)[C@H]3CC[C@@]21C | inactive | inactive | inactive |  |  | inactive | inactive | inactive | inactive
CC(=NNC(=S)N1CCC1)c1ccccn1 | inactive | inactive |  | inactive |  | inactive | inactive | inactive | 
C=C1C(=O)[C@@]23C(CC[C@@H]1[C@H]2O)[C@@]12CO[C@]3(O)[C@@H](O)[C@@H]1C(C)(C)CC[C@@H]2O (stereo partly drawn) | 10400 nM (active) | inactive |  | 14700 nM (active) | 5850 nM (active) |  | 10400 nM (active) | 20800 nM (active) | 10500 nM (active)
O=C1c2ccccc2-[n+]2ccc3c([nH]c4ccccc43)c21 | 3290 nM (active) | 7370 nM (active) | 1170 nM (active) | 2330 nM (active) | 2930 nM (active) | 1650 nM (active) | 928 nM (active) | 1650 nM (active) | inactive
COc1ccc(-c2coc3cc(O)cc(O)c3c2=O)cc1 | inactive | inactive | inactive | inactive | inactive |  | inactive | inactive | 
CO[C@H]1C=CC=C(C)C(=O)NC2=CC(=O)C(NCCN(C)C)=C(C[C@@H](C)C[C@H](OC)[C@@H](O)[C@@H](C)C=C(C)[C@@H]1OC(N)=O)C2=O | inactive | inactive |  | 1850 nM (active) | 3290 nM (active) | inactive | inactive | inactive | 
CC1(C)CCC(CN2CCN(c3ccc(C(=O)NS(=O)(=O)c4ccc(NCC5CCOCC5)c([N+](=O)[O-])c4)c(Oc4cnc5[nH]ccc5c4)c3)CC2)=C(c2ccc(Cl)cc2)C1 | inactive | inactive |  |  | inactive |  |  |  | 

From PubChem BioAssay (NCATS)
